Experimental data: the supplement of paper PMC6411743
± gives the standard deviation of the averaged measurements. Of roughly 5,400 targets only a part is listed; those with the largest changes were picked by preference.

Compound: Nc1nc2c(ncn2[C@@H]2O[C@H](COP(=O)(O)OP(=O)(O)OP(=O)(O)O)[C@@H](O)[C@H]2O)c(=O)[nH]1 [guanosine triphosphate]
Experiment: NP40-soluble protein abundance relative to vehicle (solubility fold change) (ratio); higher = more soluble protein in presence of GTP
How it was run: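 Jurkat crude lysate prepared with a Dounce homogeniser was treated at eight concentrations spanning 0.1 to 10 mM, 10 min at room temperature then 3 min at 37 °C. Solubilisation with 0.8% NP40 and benzonase and ultracentrifugation preceded TMT labelling of the supernatant for LC-MS/MS. Fold change against the detergent-processed vehicle was determined per replicate from vsn-normalised intensities, across three independent experiments.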

UniProt P18887, sequence (P18887 whole entry, one chain of several): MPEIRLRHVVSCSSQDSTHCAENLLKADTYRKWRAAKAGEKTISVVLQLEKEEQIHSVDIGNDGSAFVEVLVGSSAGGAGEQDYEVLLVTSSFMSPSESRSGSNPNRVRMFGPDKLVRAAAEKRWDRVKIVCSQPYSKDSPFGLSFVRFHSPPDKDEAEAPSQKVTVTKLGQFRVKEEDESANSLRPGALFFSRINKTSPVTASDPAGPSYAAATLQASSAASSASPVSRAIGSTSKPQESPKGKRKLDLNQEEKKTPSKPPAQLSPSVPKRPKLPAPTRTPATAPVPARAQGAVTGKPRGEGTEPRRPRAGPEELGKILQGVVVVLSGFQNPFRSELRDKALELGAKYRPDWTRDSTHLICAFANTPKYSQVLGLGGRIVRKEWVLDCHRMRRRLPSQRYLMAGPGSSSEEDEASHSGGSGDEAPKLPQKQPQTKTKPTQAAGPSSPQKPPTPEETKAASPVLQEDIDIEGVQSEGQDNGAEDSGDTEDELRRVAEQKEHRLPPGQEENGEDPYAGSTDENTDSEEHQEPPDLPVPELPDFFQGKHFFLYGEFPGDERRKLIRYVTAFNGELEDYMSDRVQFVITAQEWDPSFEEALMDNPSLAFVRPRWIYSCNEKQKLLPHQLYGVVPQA
UniProt Q96KA5, sequence (Q96KA5 whole entry, one chain of several): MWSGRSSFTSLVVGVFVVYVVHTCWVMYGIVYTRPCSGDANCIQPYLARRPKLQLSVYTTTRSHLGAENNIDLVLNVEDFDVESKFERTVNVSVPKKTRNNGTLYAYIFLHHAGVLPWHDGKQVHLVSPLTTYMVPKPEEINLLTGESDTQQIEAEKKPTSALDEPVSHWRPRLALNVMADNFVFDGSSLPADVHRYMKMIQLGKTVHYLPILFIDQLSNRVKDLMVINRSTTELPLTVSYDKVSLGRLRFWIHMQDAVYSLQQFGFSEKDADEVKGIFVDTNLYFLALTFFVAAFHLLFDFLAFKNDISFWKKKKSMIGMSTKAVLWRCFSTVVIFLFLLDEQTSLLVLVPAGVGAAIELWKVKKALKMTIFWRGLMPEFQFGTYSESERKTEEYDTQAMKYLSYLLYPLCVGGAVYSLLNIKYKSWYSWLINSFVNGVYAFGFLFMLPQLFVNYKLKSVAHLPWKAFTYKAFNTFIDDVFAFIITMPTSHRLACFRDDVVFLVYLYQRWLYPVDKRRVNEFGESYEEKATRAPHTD
UniProt Q9NZM4, sequence (Q9NZM4 whole entry, one chain of several): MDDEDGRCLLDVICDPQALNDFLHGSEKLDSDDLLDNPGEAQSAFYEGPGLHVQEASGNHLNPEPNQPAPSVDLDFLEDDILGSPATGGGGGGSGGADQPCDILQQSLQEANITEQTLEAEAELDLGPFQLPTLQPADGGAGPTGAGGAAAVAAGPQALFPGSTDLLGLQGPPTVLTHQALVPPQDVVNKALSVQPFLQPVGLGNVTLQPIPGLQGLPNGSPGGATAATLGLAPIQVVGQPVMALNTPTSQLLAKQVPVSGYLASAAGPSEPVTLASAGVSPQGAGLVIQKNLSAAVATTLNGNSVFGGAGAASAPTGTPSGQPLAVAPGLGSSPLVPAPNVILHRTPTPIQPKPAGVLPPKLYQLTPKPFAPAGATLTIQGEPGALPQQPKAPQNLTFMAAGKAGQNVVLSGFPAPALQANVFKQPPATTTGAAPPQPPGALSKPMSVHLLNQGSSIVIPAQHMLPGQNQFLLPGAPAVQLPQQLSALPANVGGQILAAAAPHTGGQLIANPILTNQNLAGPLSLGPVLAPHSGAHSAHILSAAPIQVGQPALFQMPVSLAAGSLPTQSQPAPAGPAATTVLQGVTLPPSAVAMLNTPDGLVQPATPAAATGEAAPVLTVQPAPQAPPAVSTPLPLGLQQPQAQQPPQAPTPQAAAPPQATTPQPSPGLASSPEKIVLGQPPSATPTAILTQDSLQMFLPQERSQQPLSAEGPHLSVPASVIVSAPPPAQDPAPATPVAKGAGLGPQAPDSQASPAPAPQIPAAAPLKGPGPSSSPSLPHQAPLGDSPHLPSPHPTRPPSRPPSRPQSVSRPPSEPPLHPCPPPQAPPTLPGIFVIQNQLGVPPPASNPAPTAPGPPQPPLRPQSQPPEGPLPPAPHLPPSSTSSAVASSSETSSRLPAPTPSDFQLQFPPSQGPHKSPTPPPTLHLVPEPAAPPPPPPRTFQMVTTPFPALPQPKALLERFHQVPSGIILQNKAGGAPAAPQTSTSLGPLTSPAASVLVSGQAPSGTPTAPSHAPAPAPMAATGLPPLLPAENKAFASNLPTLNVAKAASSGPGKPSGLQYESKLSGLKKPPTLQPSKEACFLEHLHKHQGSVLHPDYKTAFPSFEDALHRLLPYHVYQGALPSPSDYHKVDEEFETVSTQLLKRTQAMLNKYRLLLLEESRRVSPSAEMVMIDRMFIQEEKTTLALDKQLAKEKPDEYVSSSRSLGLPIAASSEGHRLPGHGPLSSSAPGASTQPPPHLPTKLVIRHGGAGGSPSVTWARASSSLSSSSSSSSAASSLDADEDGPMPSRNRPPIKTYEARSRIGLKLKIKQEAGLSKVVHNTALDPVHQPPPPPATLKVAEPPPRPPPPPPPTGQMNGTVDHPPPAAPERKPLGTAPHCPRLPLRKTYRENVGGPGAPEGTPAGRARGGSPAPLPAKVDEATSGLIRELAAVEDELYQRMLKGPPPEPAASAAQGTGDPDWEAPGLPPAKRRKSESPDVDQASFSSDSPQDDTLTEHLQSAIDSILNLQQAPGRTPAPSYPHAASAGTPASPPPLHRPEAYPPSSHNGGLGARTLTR
UniProt Q9H0W9, sequence (Q9H0W9 whole entry, one chain of several): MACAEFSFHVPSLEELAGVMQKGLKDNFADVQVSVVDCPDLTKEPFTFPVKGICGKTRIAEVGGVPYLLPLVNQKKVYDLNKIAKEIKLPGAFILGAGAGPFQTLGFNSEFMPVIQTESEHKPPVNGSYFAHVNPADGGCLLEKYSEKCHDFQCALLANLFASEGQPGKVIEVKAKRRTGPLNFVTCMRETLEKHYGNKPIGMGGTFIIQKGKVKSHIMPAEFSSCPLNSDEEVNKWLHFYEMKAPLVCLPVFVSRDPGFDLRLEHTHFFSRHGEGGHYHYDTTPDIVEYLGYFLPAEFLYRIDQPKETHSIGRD
UniProt Q15283, sequence (Q15283 whole entry, one chain of several): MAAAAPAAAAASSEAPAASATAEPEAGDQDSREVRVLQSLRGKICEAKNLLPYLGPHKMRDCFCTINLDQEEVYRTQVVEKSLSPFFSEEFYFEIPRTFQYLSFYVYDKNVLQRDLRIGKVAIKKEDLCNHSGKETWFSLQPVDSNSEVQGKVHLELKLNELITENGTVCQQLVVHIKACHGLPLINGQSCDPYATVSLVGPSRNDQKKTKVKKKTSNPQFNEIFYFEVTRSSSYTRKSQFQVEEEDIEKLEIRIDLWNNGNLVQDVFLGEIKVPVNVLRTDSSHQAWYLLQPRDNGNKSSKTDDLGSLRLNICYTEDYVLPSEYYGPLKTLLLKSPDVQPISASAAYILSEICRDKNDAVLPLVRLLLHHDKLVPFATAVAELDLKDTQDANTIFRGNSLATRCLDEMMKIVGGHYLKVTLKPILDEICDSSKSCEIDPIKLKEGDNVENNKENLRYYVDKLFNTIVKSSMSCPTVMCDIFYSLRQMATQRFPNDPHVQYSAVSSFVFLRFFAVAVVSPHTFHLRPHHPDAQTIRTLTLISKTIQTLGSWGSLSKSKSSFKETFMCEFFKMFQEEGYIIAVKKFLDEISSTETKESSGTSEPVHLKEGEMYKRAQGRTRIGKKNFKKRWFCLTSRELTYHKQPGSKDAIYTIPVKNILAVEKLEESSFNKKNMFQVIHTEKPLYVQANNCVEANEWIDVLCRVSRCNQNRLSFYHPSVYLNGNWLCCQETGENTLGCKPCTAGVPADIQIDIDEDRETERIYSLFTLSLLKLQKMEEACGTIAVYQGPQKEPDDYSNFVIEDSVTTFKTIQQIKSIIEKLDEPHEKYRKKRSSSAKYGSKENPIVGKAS
UniProt Q14141, sequence (Q14141 whole entry, one chain of several): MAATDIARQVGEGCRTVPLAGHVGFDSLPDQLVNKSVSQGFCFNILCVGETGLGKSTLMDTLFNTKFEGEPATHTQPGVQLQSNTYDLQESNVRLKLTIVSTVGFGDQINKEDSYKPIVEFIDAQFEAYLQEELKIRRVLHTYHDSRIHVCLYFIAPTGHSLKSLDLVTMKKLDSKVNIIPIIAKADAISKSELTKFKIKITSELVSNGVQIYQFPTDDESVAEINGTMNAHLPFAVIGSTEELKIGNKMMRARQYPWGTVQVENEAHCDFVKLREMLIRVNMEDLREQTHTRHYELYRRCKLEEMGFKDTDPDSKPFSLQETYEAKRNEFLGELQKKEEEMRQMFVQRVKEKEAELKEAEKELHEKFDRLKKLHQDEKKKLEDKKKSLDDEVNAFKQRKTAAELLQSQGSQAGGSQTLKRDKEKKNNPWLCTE

Target	NP40-soluble protein abundance (concentration: 0.1mM)	NP40-soluble protein abundance (concentration: 0.5mM)	NP40-soluble protein abundance (concentration: 1mM)	NP40-soluble protein abundance (concentration: 2mM)	NP40-soluble protein abundance (concentration: 4mM)	NP40-soluble protein abundance (concentration: 6mM)	NP40-soluble protein abundance (concentration: 8mM)	NP40-soluble protein abundance (concentration: 10mM)
A0A087WWH3|Q9NZM4|Q9NZM4-2 (UniProt Q9NZM4)	1.06 ± 0.018	0.989 ± 0.1	1.16 ± 0.19	1.22 ± 0.1	1.22 ± 0.15	1.13 ± 0.33	1.2 ± 0.44	1.33 ± 0.38
B1AMS2|Q14141|Q14141-2|Q14141-4 (UniProt Q14141)	1.03 ± 0.053	0.998 ± 0.011	0.968 ± 0.062	0.9155 ± 0.0055	0.941 ± 0.054	0.921 ± 0.016	0.941 ± 0.1	0.857 ± 0.013
F5H8D7|P18887 (UniProt P18887)	0.976 ± 0.073	1.02 ± 0.085	1.04 ± 0.081	1 ± 0.1	1.03 ± 0.098	1.06 ± 0.1	1.13 ± 0.1	1.1 ± 0.12
A0A087WT99|Q9H0W9|Q9H0W9-2|E9PPB5|E9PQS1 (UniProt Q9H0W9)	0.993 ± 0.094	0.942 ± 0.069	0.925 ± 0.048	0.899 ± 0.068	0.872 ± 0.058	0.897 ± 0.087	0.901 ± 0.11	0.848 ± 0.053
A0A0A0MSJ9|Q15283|Q15283-2 (UniProt Q15283)	1.05 ± 0.057	1.07 ± 0.065	0.985 ± 0.018	0.998 ± 0.04	1.01 ± 0.054	0.967 ± 0.048	0.94 ± 0.067	0.927 ± 0.13
G5E9Z2|Q96KA5|Q96KA5-2 (UniProt Q96KA5)	1.09 ± 0.049	1.07 ± 0.017	1.02 ± 0.042	0.983 ± 0.034	0.989 ± 0.016	0.971 ± 0.039	0.974 ± 0.035	0.96 ± 0.04
